Experimental data as given in ChEMBL document CHEMBL1961873, “Compounds: GSK PKIS; Assays: Nanosyn kinase panel” (2012).

Experiments:
[1] = biological target: MAP/microtubule affinity-regulating kinase 3 (Homo sapiens) (UniProt P27448); settings: at 1 µM;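 also: reported values are averaged percent inhibition of MARK3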
[2] = biological target: T1, MAP/microtubule affinity-regulating kinase 4 (Homo sapiens) (UniProt Q96L34); settings: at 0.1 µM
T1 sequence (whole entry): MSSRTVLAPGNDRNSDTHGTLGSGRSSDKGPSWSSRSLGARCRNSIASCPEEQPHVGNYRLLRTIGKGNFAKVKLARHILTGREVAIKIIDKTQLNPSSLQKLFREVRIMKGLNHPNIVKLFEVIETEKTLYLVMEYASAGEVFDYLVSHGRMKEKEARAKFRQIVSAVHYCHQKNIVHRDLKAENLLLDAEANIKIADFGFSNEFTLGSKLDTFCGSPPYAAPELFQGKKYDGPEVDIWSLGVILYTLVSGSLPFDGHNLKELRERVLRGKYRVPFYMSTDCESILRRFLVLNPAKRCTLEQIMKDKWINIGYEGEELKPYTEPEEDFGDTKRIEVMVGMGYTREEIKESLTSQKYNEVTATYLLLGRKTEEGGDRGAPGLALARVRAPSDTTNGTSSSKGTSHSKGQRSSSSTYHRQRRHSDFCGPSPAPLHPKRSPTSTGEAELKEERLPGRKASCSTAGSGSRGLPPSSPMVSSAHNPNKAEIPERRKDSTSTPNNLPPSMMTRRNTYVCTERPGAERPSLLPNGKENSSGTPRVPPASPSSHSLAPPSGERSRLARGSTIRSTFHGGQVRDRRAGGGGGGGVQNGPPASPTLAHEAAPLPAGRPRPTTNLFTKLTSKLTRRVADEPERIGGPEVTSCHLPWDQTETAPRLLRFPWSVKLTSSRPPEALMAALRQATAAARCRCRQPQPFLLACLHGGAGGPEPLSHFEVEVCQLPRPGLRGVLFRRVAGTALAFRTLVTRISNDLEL

[3] = biological target: T1, MAP/microtubule affinity-regulating kinase 4 (Homo sapiens); settings: at 1 µM
[4] = biological target: Maternal embryonic leucine zipper kinase (Homo sapiens) (UniProt Q14680); settings: at 0.1 µM
Maternal embryonic leucine zipper kinase (Homo sapiens), sequence (Q14680 whole entry, looked up): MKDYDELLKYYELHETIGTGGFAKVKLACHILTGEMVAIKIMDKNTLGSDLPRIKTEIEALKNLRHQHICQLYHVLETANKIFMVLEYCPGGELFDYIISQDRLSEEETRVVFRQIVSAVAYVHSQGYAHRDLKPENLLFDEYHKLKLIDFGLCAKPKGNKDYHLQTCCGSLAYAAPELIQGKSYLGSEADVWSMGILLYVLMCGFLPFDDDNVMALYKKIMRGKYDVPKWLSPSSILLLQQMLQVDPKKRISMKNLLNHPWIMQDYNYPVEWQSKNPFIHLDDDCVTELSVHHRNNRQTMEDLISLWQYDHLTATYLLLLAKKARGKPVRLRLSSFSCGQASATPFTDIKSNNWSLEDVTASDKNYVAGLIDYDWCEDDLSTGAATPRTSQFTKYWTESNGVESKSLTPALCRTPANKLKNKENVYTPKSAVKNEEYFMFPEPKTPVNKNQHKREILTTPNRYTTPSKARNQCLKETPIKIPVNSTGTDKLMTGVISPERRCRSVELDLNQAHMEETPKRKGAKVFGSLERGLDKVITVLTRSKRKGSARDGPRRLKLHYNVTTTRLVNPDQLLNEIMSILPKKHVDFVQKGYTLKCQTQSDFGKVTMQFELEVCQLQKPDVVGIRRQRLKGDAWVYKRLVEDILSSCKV

[5] = biological target: Maternal embryonic leucine zipper kinase (Homo sapiens) (UniProt Q14680); settings: at 1 µM
[6] = biological target: MAP kinase-interacting serine/threonine-protein kinase 1 (Homo sapiens) (UniProt Q9BUB5); settings: at 0.1 µM
MAP kinase-interacting serine/threonine-protein kinase 1 (Homo sapiens), sequence (Q9BUB5 whole entry, looked up): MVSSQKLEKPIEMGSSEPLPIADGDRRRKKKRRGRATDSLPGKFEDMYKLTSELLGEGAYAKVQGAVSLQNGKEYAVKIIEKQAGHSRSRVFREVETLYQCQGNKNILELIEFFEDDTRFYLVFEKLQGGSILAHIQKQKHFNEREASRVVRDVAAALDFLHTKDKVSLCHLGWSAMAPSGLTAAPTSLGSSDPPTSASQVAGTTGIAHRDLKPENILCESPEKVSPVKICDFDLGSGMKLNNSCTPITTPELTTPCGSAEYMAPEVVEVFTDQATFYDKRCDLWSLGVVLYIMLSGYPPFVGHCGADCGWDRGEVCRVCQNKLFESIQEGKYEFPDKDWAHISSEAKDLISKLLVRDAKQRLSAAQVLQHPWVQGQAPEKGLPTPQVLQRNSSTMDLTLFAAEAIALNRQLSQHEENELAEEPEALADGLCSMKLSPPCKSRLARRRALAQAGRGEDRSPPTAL

[7] = biological target: MAP kinase-interacting serine/threonine-protein kinase 1 (Homo sapiens) (UniProt Q9BUB5); settings: at 1 µM
[8] = biological target: MAP kinase-interacting serine/threonine-protein kinase 2 (Homo sapiens) (UniProt Q9HBH9); settings: at 0.1 µM
MAP kinase-interacting serine/threonine-protein kinase 2 (Homo sapiens), sequence (Q9HBH9 whole entry, looked up): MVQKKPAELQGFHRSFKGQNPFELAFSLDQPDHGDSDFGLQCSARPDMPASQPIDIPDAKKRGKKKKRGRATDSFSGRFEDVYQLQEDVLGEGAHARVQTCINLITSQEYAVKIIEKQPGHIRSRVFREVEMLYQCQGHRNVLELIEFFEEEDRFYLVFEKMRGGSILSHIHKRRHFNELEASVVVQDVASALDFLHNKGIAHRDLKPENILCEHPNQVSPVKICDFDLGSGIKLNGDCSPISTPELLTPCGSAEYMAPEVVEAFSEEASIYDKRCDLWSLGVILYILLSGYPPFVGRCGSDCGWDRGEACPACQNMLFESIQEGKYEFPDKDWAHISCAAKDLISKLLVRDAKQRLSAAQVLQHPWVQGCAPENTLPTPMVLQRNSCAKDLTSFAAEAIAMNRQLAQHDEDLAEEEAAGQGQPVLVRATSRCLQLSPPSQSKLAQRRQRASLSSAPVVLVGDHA

[9] = biological target: MAP kinase-interacting serine/threonine-protein kinase 2 (Homo sapiens) (UniProt Q9HBH9); settings: at 1 µM
[10] = biological target: Serine/threonine-protein kinase MARK2 (Homo sapiens) (UniProt Q7KZI7); settings: at 0.1 µM;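 also: mean percent inhibition of PAR-1Balpha kinase activity, reported from the GSK PKIS screen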
Serine/threonine-protein kinase MARK2 (Homo sapiens), sequence (Q7KZI7 whole entry): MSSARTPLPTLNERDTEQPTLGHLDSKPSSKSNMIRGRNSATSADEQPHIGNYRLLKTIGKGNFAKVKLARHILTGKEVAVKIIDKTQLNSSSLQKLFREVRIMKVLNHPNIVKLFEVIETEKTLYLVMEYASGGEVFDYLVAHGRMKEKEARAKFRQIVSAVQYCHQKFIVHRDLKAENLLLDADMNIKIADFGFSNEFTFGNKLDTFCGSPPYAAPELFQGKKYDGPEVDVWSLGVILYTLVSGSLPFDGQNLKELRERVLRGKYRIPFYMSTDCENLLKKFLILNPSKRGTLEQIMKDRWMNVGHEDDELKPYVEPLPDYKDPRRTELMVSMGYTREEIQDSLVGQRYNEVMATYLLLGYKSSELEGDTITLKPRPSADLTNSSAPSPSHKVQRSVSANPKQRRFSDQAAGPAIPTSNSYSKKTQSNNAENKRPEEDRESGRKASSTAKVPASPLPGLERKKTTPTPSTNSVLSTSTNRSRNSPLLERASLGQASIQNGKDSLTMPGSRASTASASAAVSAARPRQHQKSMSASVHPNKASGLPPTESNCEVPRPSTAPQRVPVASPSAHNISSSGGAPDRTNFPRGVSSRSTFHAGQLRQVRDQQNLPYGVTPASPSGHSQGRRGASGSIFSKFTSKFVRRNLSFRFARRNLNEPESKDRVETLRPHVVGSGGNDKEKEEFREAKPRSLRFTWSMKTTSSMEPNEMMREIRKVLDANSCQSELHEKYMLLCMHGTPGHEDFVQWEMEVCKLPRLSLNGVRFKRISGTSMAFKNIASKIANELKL

MAP/microtubule affinity-regulating kinase 3 (Homo sapiens), sequence (P27448 whole entry, looked up): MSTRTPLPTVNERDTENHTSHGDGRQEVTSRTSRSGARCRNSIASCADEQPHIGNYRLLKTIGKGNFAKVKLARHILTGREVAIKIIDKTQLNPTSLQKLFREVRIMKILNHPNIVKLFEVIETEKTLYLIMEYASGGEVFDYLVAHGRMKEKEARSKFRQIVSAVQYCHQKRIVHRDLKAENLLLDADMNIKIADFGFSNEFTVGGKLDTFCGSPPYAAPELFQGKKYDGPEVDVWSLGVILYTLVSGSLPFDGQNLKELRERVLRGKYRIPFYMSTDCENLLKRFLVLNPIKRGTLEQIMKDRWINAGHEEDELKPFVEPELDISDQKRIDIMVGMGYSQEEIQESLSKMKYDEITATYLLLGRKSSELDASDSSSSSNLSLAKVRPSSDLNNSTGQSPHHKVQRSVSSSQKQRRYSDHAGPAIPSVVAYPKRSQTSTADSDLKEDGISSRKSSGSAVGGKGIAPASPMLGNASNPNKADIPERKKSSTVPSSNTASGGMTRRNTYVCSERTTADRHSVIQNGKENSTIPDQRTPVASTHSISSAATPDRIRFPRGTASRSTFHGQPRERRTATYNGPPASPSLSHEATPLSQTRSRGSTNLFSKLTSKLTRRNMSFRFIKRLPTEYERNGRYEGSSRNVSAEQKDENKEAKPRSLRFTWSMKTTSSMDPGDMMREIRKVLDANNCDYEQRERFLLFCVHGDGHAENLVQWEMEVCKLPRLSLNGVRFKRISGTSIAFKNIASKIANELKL

Compound | inhibition [1] [%] | inhibition [2] [%] | inhibition [3] [%] | inhibition [4] [%] | inhibition [5] [%] | inhibition [6] [%] | inhibition [7] [%] | inhibition [8] [%] | inhibition [9] [%] | inhibition [10] [%]
CCc1ccc(Oc2nccc(-c3c(-c4ccc(F)cc4)ncn3C3CCNCC3)n2)cc1 | 7.86 | 2.89 | 4.67 | 6.32 | 5.64 | 2.17 | 4.48 | 3.36 | 3.52 | 1.93
O=C(NCC1CC1)c1ccc(-c2cccc(C(=O)NC3CC3)c2)cc1 | 6.77 | 0.89 | 0.47 | 1.66 | 0.83 | 1.09 | 0.19 | -1.06 | 0.04 | 0.08
Fc1ccc(-c2c(-c3ccncc3)nc3n2CCS3)cc1 | 11.9 | 1.3 | 2.25 | 4.24 | 7.4 | 0.84 | 8.91 | 0.34 | 6.79 | 1.04
CCS(=O)(=O)c1ccc(OC)c(Nc2ncc(-c3ccccc3Cl)o2)c1 | -1.14 | -1.13 | 0.41 | -0.46 | 3.44 | 1.1 | 5.2 | 0.17 | 7.7 | 1.4
CN(C)CCCNc1nccc(-c2c(-c3ccc(F)cc3)nn3cc(C(F)(F)F)ccc23)n1 | 3 | 1.09 | 2.72 | 1.14 | 2.95 | 1.94 | 8.83 | 0.89 | 6.51 | -0.22
O=C1Nc2ccccc2/C1=C/Nc1ccc(-n2cncn2)cc1 | 36.4 | 3.35 | 17.9 | 6.89 | 25.8 | 7.6 | 14.8 | 2.4 | 8.07 | 1.47
c1ccc(-c2n[nH]cc2-c2ccnc(-c3ccc(OCCN4CCOCC4)cc3)c2)nc1 | 5.45 | 4.57 | 5.04 | -1.03 | 3.77 | 4.82 | 2.74 | 3.62 | 2.02 | 4.23
COc1cc2ncn(-c3cc(OCc4ccccc4C(F)(F)F)c(C(C)=O)s3)c2cc1OC | 3.71 | 3 | 2.91 | 3.94 | 1.83 | 3.58 | 5.46 | 1.92 | 4.93 | -0.07
CN(C)CCOc1ccc(-c2cc(-c3ccc4c(c3)CCC4=NO)c(-c3ccncc3)o2)cc1 | -0.6 | -0.26 | 0.68 | -1.71 | -1.71 | 1.14 | 5.12 | 0.16 | 2.71 | -1.72
Fc1ccc(-c2ncn(C3CCNCC3)c2-c2ccnc(Oc3ccc(F)c(F)c3)n2)cc1 | 12.2 | 3.57 | 4.5 | 7.73 | 7.03 | 2.05 | 3.06 | 1.28 | 1.04 | -0.25
Cc1ccc(NC(=O)c2ccoc2)cc1-c1ccc(C(=O)NCC2CC2)cc1 | 1.79 | 0.31 | 0.19 | 3.06 | -0.33 | 3.06 | 4.75 | -0.05 | 2.22 | -0.93
Fc1ccc(-c2ncn(C3CCNCC3)c2-c2ccnc(Oc3ccc(Oc4ccccc4)cc3)n2)cc1 | 2.05 | 0.75 | 2.59 | 6.35 | 11.1 | 1.1 | 1.53 | 0.72 | 1.76 | 2.71
C[C@@H](Oc1cc(-n2cnc3ccc(OC4CCN(C)CC4)cc32)sc1C(N)=O)c1ccccc1Cl | 8.01 | 2.31 | 5.68 | 6.66 | 26.9 | 3.58 | 17.6 | 3.77 | 21 | 2.47
NS(=O)(=O)c1ccc(N/N=C2\C(=O)Nc3ccc(C(=O)NCCCn4ccnc4)cc32)cc1 | 5.47 | 3.39 | 14.6 | 6.78 | 46.9 | 7.7 | 16.8 | 3.98 | 14.2 | 1.13
CCN(CC)Cc1ccc(Nc2nccc(-c3cnn4ncccc34)n2)cc1 | 24.7 | 4.42 | 18.9 | 12.5 | 55.4 | 2.28 | 9.82 | 2.76 | 8.84 | 3.28
CS(=O)(=O)CCNCc1ccc(-c2ccc3ncnc(Nc4ccc(OCc5ccccc5)c(Br)c4)c3c2)o1 | -0.13 | 2.98 | 2.37 | 5.3 | 5.37 | 2.72 | 6.16 | 2.36 | 7.73 | 0.23
NC(=O)c1ccc(Oc2nccc(-c3c(-c4ccc(F)cc4)ncn3C3CCNCC3)n2)cc1 | 6.64 | 1.51 | 2.24 | 7.28 | 11.6 | 3.92 | 4.27 | 3.56 | 4.79 | 2.73

Compound | inhibition [1] [%] | inhibition [2] [%] | inhibition [3] [%] | inhibition [4] [%] | inhibition [5] [%] | inhibition [6] [%] | inhibition [7] [%] | inhibition [8] [%] | inhibition [9] [%] | inhibition [10] [%]
O=C1Nc2ccc(I)cc2C1=Cc1cc(Br)c(O)c(Br)c1 | 2.16 | 1.14 | 2.32 | 2.86 | 13.8 | 2.2 | 7.73 | 2.51 | 17.6 | -0.39
COc1cc(Nc2ncc3c(C)nc(-c4cccc(C(F)(F)F)c4)n3n2)cc(OC)c1OC | 7.63 | 1.28 | 7.81 | 13.1 | 63.1 | 3.56 | 7.34 | 2.94 | 6 | 0.26
C/C(Nc1ccc(S(N)(=O)=O)cc1)=C1/C(=O)Nc2ccccc21 | 19.8 | 4.34 | 28.2 | 2.57 | 41.9 | -1.24 | 3.04 | -1.74 | 3.41 | 2.01
N#Cc1ccc(Oc2nccc(-c3c(-c4ccc(F)cc4)ncn3C3CCNCC3)n2)cc1 | 0.33 | 2.3 | 2.46 | 6.59 | 4.91 | 2.51 | 2.45 | -0.25 | -0.69 | -1.85
COc1ccc2cc(-c3c(-c4ccncc4)nc(-c4ccc([S+](C)[O-])cc4C)n3C)ccc2c1 (stereo not given) | -1.9 | -0.17 | -0.24 | 0.29 | 0.51 | 5.22 | 10 | 0.98 | 3.96 | -1.24
Fc1ccc(-c2ncn(CCCN3CCOCC3)c2-c2ccncc2)cc1 | 22 | 0.52 | 0.72 | -0.32 | -0.03 | -0.96 | 0.15 | -1.39 | -0.24 | -1.95
NC(=O)Cc1ccccc1Oc1nccc(-c2c(-c3ccc(F)cc3)ncn2C2CCNCC2)n1 | 5.15 | 1.54 | 1.97 | 1.5 | 5.18 | 1.93 | 1.72 | 0.62 | 0.77 | 1.48
CCS(=O)(=O)c1ccc(OC)c(Nc2ncc(-c3cccc(-c4ccccc4F)c3)o2)c1 | 7.39 | 1.24 | 1.22 | 1.52 | 3.29 | 1.34 | 4.69 | 0.34 | 3.99 | -5.23
COc1cc(C)c(N(C)C(=O)CN(C)C)cc1Nc1nc(Nc2cccc(F)c2C(N)=O)c2cc[nH]c2n1 | 4.11 | 1.12 | 1.75 | -1.34 | 5.45 | -0.51 | 1.72 | -1.19 | -0.74 | 0.4
NS(=O)(=O)c1ccc(Nc2cc(-c3ccc(O)c(F)c3)n[nH]2)cc1 | 4.97 | 1.26 | 11.7 | -5.49 | 39.3 | -0.77 | 6.93 | 0.26 | 7.33 | 0.4
CN(c1ccc(NC(=O)Nc2c(Cl)cccc2Cl)cc1)c1ccnc(Nc2cccc(CS(C)(=O)=O)c2)n1 | 13.3 | 2.82 | 12.8 | 3.73 | 3.32 | 10.2 | 27.9 | 20.4 | 45.6 | -0.82
COc1cc(N2CCN(C(C)C)CC2)ccc1Nc1nc(Nc2ccc(F)cc2C(=O)NC[C@@H](O)CO)c2cc[nH]c2n1 | 19.6 | 1.95 | 2.9 | 3.61 | 19.9 | 3.33 | 8.52 | 1.03 | 5.28 | 1.97
CCc1cccc(CC)c1/C=C/c1cncc(C(=O)NC)c1 | 0.43 | 0.15 | 1.03 | 1.61 | 3.83 | 1.04 | 3.27 | 0.49 | 1.79 | -0.01
C#Cc1cccc(Nc2ncnc3ccc(OCCCCNCCS(C)(=O)=O)cc23)c1 | 6.08 | 2.28 | 3.56 | 3.6 | 8.09 | 9.11 | 46.7 | 4.73 | 31.8 | 1.67
CN1CCN(CCCNc2nc3ccc(Oc4ccc(NC(=O)Nc5cc(C(F)(F)F)ccc5F)cc4)cc3[nH]2)CC1 | 0.11 | 1.5 | 2.34 | 0.4 | -0.26 | 2.77 | 15.5 | 0.67 | 9.51 | -0.44
NC(=O)c1cc(-c2ccncc2)cc(-c2ccccc2)c1N | 11.9 | 2.69 | 1.61 | 4.36 | 7.85 | 3.23 | 9.56 | 2.09 | 6.55 | 2.08
CCc1nccc2c1nc(-c1nonc1N)n2CC | -0.48 | 0.74 | 0.5 | -0.92 | 0.69 | -0.04 | 2.83 | -0.46 | 4.5 | 0.35
